Over roughly 35,000 sequences, “fluorescence intensity (a.u.)” has its median near 10,000; the highest 2% begin near 52,000. The sample as a whole holds a higher share of the highest values than the screen did.
The sequences below were run against T1, OsWOX13 (Oryza sativa, UniProt Q5QMM3 1-267) (assay: protein-binding microarray (RPBM); PBS, 2% BSA, 51.3 ng/ul salmon testes DNA, 50 uM zinc acetate, 200 nM TF, 25 C, 1 h; high values mean tight binding). Details: protein: recombinant; tags: N-terminal polyhistidine and DsRed monomer fusion (pET32a); label: CyDye5-dUTP incorporated in the synthesized complementary strand; 3' TTTTT single-stranded linker to array surface; dsDNA, one strand shown.
T1 sequence: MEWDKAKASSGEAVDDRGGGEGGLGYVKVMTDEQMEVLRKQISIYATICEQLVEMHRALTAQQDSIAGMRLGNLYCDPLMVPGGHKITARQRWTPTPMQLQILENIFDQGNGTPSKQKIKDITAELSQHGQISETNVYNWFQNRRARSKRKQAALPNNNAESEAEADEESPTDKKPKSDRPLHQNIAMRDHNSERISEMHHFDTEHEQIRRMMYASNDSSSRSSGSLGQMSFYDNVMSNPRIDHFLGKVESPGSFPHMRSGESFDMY
Procedure, shortened: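 In PBS with 2% BSA, salmon testes DNA and 50 µM zinc acetate, 200 nM protein was incubated on a custom Agilent array at 25 °C for 1 h and then washed off. The array had been made double-stranded by primer extension with Cy5-dUTP and blocked with 2% BSA. The proteins were transcription factors fused N-terminally to polyhistidine and DsRed, expressed in E. coli BL21-CodonPlus and purified on Ni–NTA. The binding signal is per-feature fluorescence intensity (arbitrary units) from an Axon 4000B scanner.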
With “GATTGATGCAATTTAAATTATACTTAGTATTGGTGTATAACGGAGTCACCTAGTGCAG” the binding signal was 11400 fluorescence intensity (a.u.). In the case of “CAAATTAACTGGAAATTTTGAAGCATCCATGTTCTGTGAGCGGAGTCACCTAGTGCAG”, the binding signal is reported as 46600 fluorescence intensity (a.u.). For “ATGATTGTTGGAGCAAGGCCCAGCCCAAGGTAGCGTACATCGGAGTCACCTAGTGCAG”, the binding signal was 13400 fluorescence intensity (a.u.). With “ATTCTTAAATTGTTTTAACTAATACTTAATCAGCCATGAACGGAGTCACCTAGTGCAG” the binding signal was 7790 fluorescence intensity (a.u.). With “GCATAGATTATTATGCAGAAAGTTCATGTATATGACCAGCCGGAGTCACCTAGTGCAG” the binding signal was 6640 fluorescence intensity (a.u.). For “GTTTCTAATTAACTAAATTAATTAATTAGCATGATTGGTCCGGAGTCACCTAGTGCAG”, the binding signal was 64700 fluorescence intensity (a.u.). “TGCTAACTTGAGATGAATGTCGAACTCCTAATTGCAGCTCCGGAGTCACCTAGTGCAG” was tested, and the binding signal was 3470 fluorescence intensity (a.u.). In the case of “GAACTAATTGATACATTAGCCACTTGATGAGCTCCTCTCCCGGAGTCACCTAGTGCAG”, the binding signal is reported as 58600 fluorescence intensity (a.u.). With “AATACTTGCAAATTAGCTAACTAGTTCTCCTAATTGAGCCCGGAGTCACCTAGTGCAG” the binding signal was 9350 fluorescence intensity (a.u.). For “ATAAATTTTATAAACTTGACTGCCTCTGGTTGTATATGCACGGAGTCACCTAGTGCAG”, the binding signal was 23900 fluorescence intensity (a.u.). “GAAATGGGCCTAATTGTCGGTCACATACCGAGTAAATGGGCGGAGTCACCTAGTGCAG” was tested, and the binding signal was 4300 fluorescence intensity (a.u.). For “ATACTGTCATCAATTGATTACTCTGACCGTCGATCACACACGGAGTCACCTAGTGCAG”, the binding signal was 34100 fluorescence intensity (a.u.). “TGCCGATTGATCTTTTATCCTTTGGGGCATATGCTCGAGTCGGAGTCACCTAGTGCAG” was tested, and the binding signal was 24400 fluorescence intensity (a.u.). With “TACACCTTTGACAGACAACAAAGCATTGAATCTTCTATGCCGGAGTCACCTAGTGCAG” the binding signal was 5260 fluorescence intensity (a.u.). In the case of “GTTGATGATGTGGCTTCTTGCTTGTCTTGCTTTATAGGAGCGGAGTCACCTAGTGCAG”, the binding signal is reported as 5720 fluorescence intensity (a.u.). With “GTTTATGTTAGTGCTAGTGATTAGTACTTAAACATTCAGACGGAGTCACCTAGTGCAG” the binding signal was 4010 fluorescence intensity (a.u.). In the case of “ATCTGGCAATAATTTACAATTAATTGATACCTTATTGCCTCGGAGTCACCTAGTGCAG”, the binding signal is reported as 54800 fluorescence intensity (a.u.). For “AACTTATAAATTGATTTATAAGTCTAAATAAAGAGGCACCCGGAGTCACCTAGTGCAG”, the binding signal was 55800 fluorescence intensity (a.u.). For “AGGCACTAAAATAATCTAATTGATTAACTAATCGGTCACCCGGAGTCACCTAGTGCAG”, the binding signal was 25300 fluorescence intensity (a.u.). For “ATAACTAATAAATGATTGAATTAGATGAATAGGTAGTTTCCGGAGTCACCTAGTGCAG”, the binding signal was 31000 fluorescence intensity (a.u.). “CACCATTATTGCCAATTATCCTTGCTTGCGTGGTAGAGTACGGAGTCACCTAGTGCAG” was tested, and the binding signal was 26200 fluorescence intensity (a.u.). “AAGATTTAATTGTTACGAACACAACGGCGTAATCGGATCGCGGAGTCACCTAGTGCAG” was tested, and the binding signal was 36000 fluorescence intensity (a.u.). For “CCAATTTAATAAAATAAATTGATACTATAAATATTACAATCGGAGTCACCTAGTGCAG”, the binding signal was 9090 fluorescence intensity (a.u.). With “AAGAGTTTAAATTTTAAAATGATTTTATAAGTGGTTAACCCGGAGTCACCTAGTGCAG” the binding signal was 7500 fluorescence intensity (a.u.). With “AAATTTATAATTTTACAATAAATTTGATATTAAATTTGTACGGAGTCACCTAGTGCAG” the binding signal was 12300 fluorescence intensity (a.u.). In the case of “CATGACAGCGTGCTTGGATCAACCGCTTTTGTCTTCTCCACGGAGTCACCTAGTGCAG”, the binding signal is reported as 3780 fluorescence intensity (a.u.). For “ATTGATAAGCCTAATTTAGACATCAAACCAAACCAGCCCTCGGAGTCACCTAGTGCAG”, the binding signal was 14300 fluorescence intensity (a.u.). In the case of “TTGATCATGATGATATTTAATTTGTTTAGATCACACACTACGGAGTCACCTAGTGCAG”, the binding signal is reported as 10200 fluorescence intensity (a.u.). “ATTCCTAAAATTATATGAATTTATGAGAAATTACGTAATGCGGAGTCACCTAGTGCAG” was tested, and the binding signal was 4300 fluorescence intensity (a.u.). With “ATGGAATCAGTAATTAACTAGAAATAAATTAATACTCCTACGGAGTCACCTAGTGCAG” the binding signal was 9880 fluorescence intensity (a.u.). “TGGCAATGATTTATACTTCAATCATAATTGTTTGCTTAGGCGGAGTCACCTAGTGCAG” was tested, and the binding signal was 24000 fluorescence intensity (a.u.). In the case of “TTAGCTATCACAGACACAATCACACAACGATGGTAAAACACGGAGTCACCTAGTGCAG”, the binding signal is reported as 6740 fluorescence intensity (a.u.). “TCACTGTTATTTAATTATATATATATATATATATTCATGCCGGAGTCACCTAGTGCAG” was tested, and the binding signal was 8880 fluorescence intensity (a.u.). For “AGAATGGTGATTAACTATTGGTGTTAATTAATTTGCTGCACGGAGTCACCTAGTGCAG”, the binding signal was 31000 fluorescence intensity (a.u.). In the case of “CCAAATTTGGTAATTTAGAATTTGAACTAGCGTGAGAAAACGGAGTCACCTAGTGCAG”, the binding signal is reported as 19800 fluorescence intensity (a.u.). For “TTATGCATTAACAACGTAACTAATTTAATTTGATTAGTTTCGGAGTCACCTAGTGCAG”, the binding signal was 24000 fluorescence intensity (a.u.). In the case of “TGTGATTGGTAATTGCCGAACTATTTGAAAATGGTGCGTGCGGAGTCACCTAGTGCAG”, the binding signal is reported as 62300 fluorescence intensity (a.u.). For “GACATTAATTAATTTAAATTAACGCTCACTGTTCATCGCCCGGAGTCACCTAGTGCAG”, the binding signal was 65500 fluorescence intensity (a.u.). In the case of “ATTAATTAAAATCGCGCCCAATTAATCATTTAATCCATCCCGGAGTCACCTAGTGCAG”, the binding signal is reported as 40700 fluorescence intensity (a.u.). With “AGGGTAATTACACATTTAACCCTATTTTAAGGTCTAACTACGGAGTCACCTAGTGCAG” the binding signal was 18400 fluorescence intensity (a.u.). “ATTAATTAATTAACCTCTAACATTTAACTAATGCAGGTAACGGAGTCACCTAGTGCAG” was tested, and the binding signal was 56900 fluorescence intensity (a.u.). With “ACCAATTATAAACACAAGTTAATGGGCAAATGACATGGAACGGAGTCACCTAGTGCAG” the binding signal was 11500 fluorescence intensity (a.u.).

Reference: article PMC7819943, “Rice protein-binding microarrays: a tool to detect cis-acting elements near promoter regions in rice”
